TDP1 cell CPT – DT40-hTDP1 cell growth loss with CPT; Potency, µM (series often up to 46.2 µM), for the others: at the highest dose activity change, negative = growth inhibition, usual class: inhibitors; chicken DT40 Tdp1-/-;hTDP1 cells + 20 nM CPT, ATP luminescence, 48 h; 420,000 compounds, 12% hits; AID 686979; further: nearly all actives have a fitted effect of over 55% in size
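Chicken DT40 Tdp1-/- cells complemented with human TDP1, 400 cells/well, exposed to compounds plus 20 nM camptothecin for at least 48 h at 37 C; viability read as ATP content by CellTiter-Glo luminescence.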
HT1080 IDH1KD tx – kills HT-1080 cells with IDH1 knockdown; 360,000 compounds, 2% hits; HT-1080 IDH1 knockdown viability, ATP luminescence, 48 h; Potency, µM (top dose mostly 46.1 µM), inactives show at the top dose activity, negative = toxicity, usual class: cytotoxic;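 further: 0% = DMSO wells and -100% = cell-free medium wells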
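Assay cells: HT-1080 with IDH1 knockdown, 750 per well, RPMI/5% FBS. Exposure: 48 h at 37 °C following 2 h pre-incubation. Read: CellTiter-Glo luminescence; fitted concentration-response, curve class assigned.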
KB-V1 MDR tox – kills drug-selected multidrug resistant KB-V1 cells. AID 1347076. KB-V1 MDR cells viability, CellTiter-Glo, 72 h. Potency, µM (highest dose often 46.1 µM), actives largely listed as cytotoxic. 400,000 compounds, 3.4% hits; further: nearly all actives have a fitted effect of over 60% in size
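Drug-selected KB-V1 cells, grown in DMEM lacking phenol red with 10% FBS, receive compound titrations; after three days at 37 degrees C, surviving cell ATP is quantified by CellTiter-Glo luminescence and responses normalized and curve-fitted.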
DT40 TDP1 no CPT – qHTS for Inhibitors of human tyrosyl-DNA phosphodiesterase 1 (TDP1): qHTS in cells in absence of CPT. DT40 Tdp1-/- hTDP1 cells, no CPT, ATP luminescence, 48 h. Potency, µM (top dose mostly 46.2 µM), for the others: at the highest dose activity change, negative = growth inhibition, hits mostly inhibitors. 420,000 compounds, 15% hits. AID 686978, 2013; further: nearly all actives have a fitted effect of over 55% in size
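No-CPT arm: Tdp1-/-;hTDP1 DT40 cells (400/well) plus compounds, incubated ≥48 hr at 37 °C. Readout CellTiter-Glo luminescence.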
KB-3-1 cytotox – KB-3-1 parental cell cytotoxicity; KB-3-1 viability, CellTiter-Glo ATP luminescence, 72 h; Potency, µM (highest dose often 46.1 µM), hits mostly cytotoxic; 400,000 compounds, 1.4% hits; AID 1347075; further: nearly all actives have a fitted effect of over 60% in size
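72 h, 37 °C compound treatment of KB-3-1 parental cells; CellTiter-Glo added, 10 min, luminescence read. Data corrected against DMSO-only plates and normalized before curve fitting.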
HT1080-NT tox – kills 2HG-producing HT-1080-NT fibrosarcoma cells | HT-1080-NT fibrosarcoma viability, CellTiter-Glo ATP luminescence, 48 h | Potency, µM (doses to about 46.1 µM), inactives show at the highest dose activity, negative = less viability, hits mostly cytotoxic | 360,000 compounds, 1.6% hits | AID 686970;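 further: NT is the 2HG producing partner of a matched IDH1 knockdown line; 0% = DMSO-treated cells and -100% = media-only wells without cells; nearly all actives have a fitted effect of over 55% in size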
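Viability by CellTiter-Glo luminescence after 48 h compound exposure at 37C of HT-1080-NT cells (750/well, RPMI, 5% FBS). % activity scaled between DMSO wells and medium-only wells, then curve-fitted and categorized by curve class.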
* marks the source's active call; other numbers are inactive results; i = inactive; u = inconclusive; x = no result shown. Only some compounds are listed: those with a hit (about 19% of all), similar ones and a draw of the others. The call rests on the fitted dose curve; in most records, active means well fitted curve in the direction sought with a large enough effect; inconclusive means small, poorly fitted or top-dose-only effect, or another doubt; inactive means no such curve, though single readings can be large; an effect the other way counts as inactive or inconclusive. Unless noted, on the % scale 0 is the no-effect control and ±100 the full control effect; potency means the concentration at half of the fitted maximal effect.

SMILES	TDP1 cell CPT	HT1080 IDH1KD tx	KB-V1 MDR tox	DT40 TDP1 no CPT	KB-3-1 cytotox	HT1080-NT tox
COc1ccc(-n2c(C)cc(/C=C3\C(=O)NN(c4ccccc4)C3=O)c2C)cc1	4%	14%	i	-15%	i	20%
O=C1CCCC2=C1C1(CCS(=O)(=O)C1)N=C(Nc1nc3ccccc3o1)N2 (centres undefined)	x	x	i	x	i	x
Cc1cc(/C=C2\C(=O)NN(c3ccccc3)C2=O)c(C)n1-c1ccccc1O	u	-21%	i	15µM*	i	-5%
CCc1ccc(C2C3=C(CC(C)(C)CC3=O)OC3=C2C(=O)CC(C)(C)C3)cc1	u	1%	u	23µM*	i	3%
CCN1CCN(C(=O)c2cc(COc3ccc(C(C)=O)cc3OC)on2)CC1	3%	24%	i	-3%	i	22%
CCOc1ccc(NC(=O)c2c(NCc3cccnc3)sc3c2CCCC3)cc1	u	x	i	u	i	x
Cc1ccc(C(=O)c2ccc([N+](=O)[O-])cc2)cc1C	-25%	12%	i	-22%	i	6%
Cc1noc(C)c1CCC(=O)NC1CCCN(Cc2ccc(Cl)cc2)C1 (centres undefined)	-20%	-2%	i	-3%	i	-14%
O=c1[nH]c(=O)n2ncnc2[nH]1	-14%	1%	i	-16%	i	1%
CC(C)[C@H](NC(=O)c1ccccc1)C(=O)OCC(=O)c1ccc(S(=O)(=O)N2CCCCC2)cc1	u	0%	21µM*	-25%	i	2%
Cc1nc(C(F)(F)F)c(C(=O)NC(=O)Nc2ccc(OC(F)(F)F)cc2)s1	u	-3%	16µM*	u	i	-1%
O=C1N=NC(=O)N1c1ccccc1	13%	15%	i	7%	i	u
Cc1ccc(-c2nn(-c3ccccc3)cc2NC(=O)c2ccccc2)cc1	21µM*	-2%	i	21µM*	i	-9%
Cc1nn(-c2ccccc2)c(C)c1C(=O)OCC(=O)Nc1ccccc1Cl	2%	6%	i	-4%	i	6%
COc1ccc(C(=O)NCCS(=O)(=O)N2CCCC2)cc1	13%	7%	i	-23%	i	11%
CCCc1cc2c(-c3ccccc3)cc(=O)oc2cc1OCc1ccc(C(=O)O)o1	21%	-25%	i	-2%	i	-7%
Cn1c(=O)c2cc(NC(=O)NCc3ccc(F)cc3)ccc2n1Cc1cccc(C(F)(F)F)c1	21µM*	u	i	15µM*	i	-11%
COc1ccc(-c2noc(-c3ccc(N4CCOCC4)c([N+](=O)[O-])c3)n2)cc1	-15%	x	u	-1%	i	x
Cc1cccc(N2C(=O)CN(Cc3sccc3C)C2=S)c1	-20%	0%	23µM*	-24%	u	1%
Cc1ccc(NC(=O)CCn2c(=O)c3cccn3c3ccccc32)c(C)c1	u	-15%	i	21µM*	i	-1%
C/C(=N\OC(=O)NC1CCCCC1)c1sc(-c2ccccc2)nc1C	26µM*	-25%	u	21µM*	u	-26%
COC(=O)c1ccccc1NC(=O)c1cnc(Nc2ccc(OC)cc2)c2ccccc12	23µM*	x	i	9.2µM*	i	x
COc1cc(C(=O)NCC(c2cccnc2)N2CCN(C)CC2)cc(OC)c1OC (centres undefined)	-12%	0%	i	-4%	i	4%
O=C(c1ccc(Cl)s1)N1CCN(c2nc3ccccc3s2)CC1	u	-5%	u	16µM*	i	-22%
O=C(NCc1ccccc1)c1cc(C2CCCN(S(=O)(=O)c3cccc4cccnc34)C2)on1 (centres undefined)	u	-1%	i	u	i	1%
SMILES	TDP1 cell CPT	HT1080 IDH1KD tx	KB-V1 MDR tox	DT40 TDP1 no CPT	KB-3-1 cytotox	HT1080-NT tox
COc1cccc(CCc2nnc(CCC(=O)NC(C)c3c(C)nn(C)c3C)o2)c1 (centres undefined)	7%	4%	i	14%	i	-3%
CCOC(=O)Cc1ccc(NC(=O)N2CCOc3ccc(C)cc32)cc1	u	x	i	u	i	x
COc1ccc(-c2nc(SCC(=O)Nc3ccc4c(c3)OCCO4)c(-c3ccc(F)cc3)[nH]2)cc1OC	u	x	i	21µM*	i	x
COc1ccc(Cl)cc1NC(=O)c1cnc(SC)nc1-c1ccccc1	u	x	u	u	i	x
C=C(C)Cn1c(=O)c2c(nc3n2CCN3c2ccc(CC)cc2)n(C)c1=O	-28%	x	x	u	x	x
O=C(CSCc1ccccc1)N1CCN(c2ccc(F)cc2)CC1	13µM*	-3%	u	u	i	-29%
COc1ccc(OC)c(CNCc2c(C(=O)O)n(Cc3cccc(F)c3)c3cc(OC)ccc23)c1	u	x	i	21µM*	i	x
CCOc1ccc(-n2c(SCC(=O)Nc3ccccc3OC)nc3c(oc4ccccc43)c2=O)cc1	u	x	i	u	i	x
O=S(=O)(NCCS(=O)(=O)N1CCN(c2ccc(F)cc2)CC1)c1ccccc1	u	-2%	i	u	i	-2%
CCCCCCCCCCCCCCCC[n+]1cccc2ccccc21	0.41µM*	8.2µM*	23µM*	0.23µM*	u	6.5µM*
CN(C)Cc1c(O)c(Cl)cc2c3c(c(=O)oc12)CCCC3	u	1%	i	15µM*	i	0%
COc1ccc(OC)c(N(CC(=O)NCCSCc2ccco2)S(=O)(=O)c2ccc(OC)c(OC)c2)c1	13µM*	-4%	u	16µM*	i	-8%
C=C1C(=O)O[C@H]2C1CC[C@@](C)(O)C13C=CC(C)(C21)C1(C3)C(=O)O[C@@H]2C3C(C)=CCC3[C@](C)(O)C[C@H](OC(C)=O)C21 (some centres undefined)	u	u	i	16µM*	i	u
Cc1ccc(NC(=O)c2cnccn2)cc1C	7%	-12%	i	6%	i	-3%
COc1ccc(CNC(=O)Nc2ccc3c(c2)c(=O)n(C)n3Cc2cc(C)cc(C)c2)cc1	21µM*	-1%	i	u	i	24%
CC1CCN(S(=O)(=O)c2ccc3c(c2)N(CC(=O)Nc2ccc(F)c(Cl)c2)C(=O)CO3)CC1	23µM*	x	x	15µM*	x	x
O=[N+]([O-])c1cc(Cl)ccc1NCCc1ccccn1	-5%	0%	i	u	i	-16%
CCCNC(=O)C1CC(=O)N(c2ccc(OCc3ccc(Cl)cc3)cc2)C1 (centres undefined)	u	-4%	u	8.2µM*	i	-16%

Bioassay records from PubChem.
